hgDAF-12 ag: H. glycines DAF-12 receptor agonists, primary screen, cell-based, luminescence, HEK293, GAL4 fusion, UAS-luciferase; HEK293 GAL4-hgDAF12 UAS-luciferase reporter, agonist luminescence; normalized to butyrate control; hit rate 1.8% among 370,000; AID 687014, 2013; activation, % at 6.8 µM; Nuclear hormone receptor DAF-12 (Heterodera glycines), GAL4 fusion;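 active means activation above a cutoff set at the mean of all screened compounds plus 3 SD, cut at about 10% in these data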;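 further: 0% = DMSO wells and 100% = sodium butyrate wells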
ssDAF-12 act: S. stercoralis DAF-12 nuclear receptor activators, primary screen, cell-based, luminescence, HEK293, GRIP1 co-expression, lit1-tk-luc | Nuclear hormone receptor DAF-12 (Strongyloides stercoralis) | HEK293 ssDAF-12/GRIP1 lit1-tk-luc reporter; % of 3 µM dafachronic acid response | activation, % at 6.8 µM | hit rate 1% among 370,000 | AID 652126, 2013;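 active means activation above the mean over all tested compounds plus 3 SD, cut at about 0.9% in these data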;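 further: 0% = DMSO-only wells and 100% = 3 µM delta7-dafachronic acid wells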
DAX1 inh-1: DAX1 (NR0B1) inhibitors, primary screen, cell-based, HEK293, Gal4-DAX1, luciferase luminescence | AID 504766, 2011 | hit rate 0.99% among 340,000 | inhibition, % at 6.75 µM | Nuclear receptor subfamily 0 group B member 1 (Homo sapiens), P51843 | HEK293 Gal4-DAX1 luciferase reporter;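 active means inhibition above the mean over all tested compounds plus 3 SD, cut at about 4.2% in these data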;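 further: 0% = DAX1-transfected cells with DMSO and 100% = empty-vector control cells with DMSO; inhibition shows as a rise in luminescence from relieved DAX1 repression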
DAX1 inh-2: DAX1 (NR0B1) inhibitors on StAR promoter, primary screen, cell-based, luminescence, SF-1 (NR5A1), full-length DAX-1 | HEK293T StAR-luciferase reporter, SF-1/DAX-1 repression relief | inhibition, % at 6.8 µM | hit rate 1.1% among 370,000 | AID 652010, 2013;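 active means inhibition above the mean over all tested compounds plus 3 SD, cut at about 3.6% in these data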;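 further: 0% = DAX-1 cells with DMSO and 100% = cells lacking DAX-1 with DMSO; higher inhibition means more luminescence from relief of DAX-1 repression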
Wee1 degr inh: Wee1 degradation inhibitors, primary screen, cell-based, HeLa, Wee1K328M-luciferase, luminescence; reporter increase, % at 5 µM; hit rate 1.2% among 220,000; AID 1321, 2008; HeLa Luc-Wee1K328M stability; 100% = proteasome inhibitor MG132 effect;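 active means activation above the mean of all tested compounds plus 3 SD, set per screening run, cut at about 8.8% in these data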;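 further: cells exposed to compound for 20 h before luminescence read; 0% = DMSO alone and 100% = MG132 at 30 µM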
Target sequence (P30291 whole entry K328M): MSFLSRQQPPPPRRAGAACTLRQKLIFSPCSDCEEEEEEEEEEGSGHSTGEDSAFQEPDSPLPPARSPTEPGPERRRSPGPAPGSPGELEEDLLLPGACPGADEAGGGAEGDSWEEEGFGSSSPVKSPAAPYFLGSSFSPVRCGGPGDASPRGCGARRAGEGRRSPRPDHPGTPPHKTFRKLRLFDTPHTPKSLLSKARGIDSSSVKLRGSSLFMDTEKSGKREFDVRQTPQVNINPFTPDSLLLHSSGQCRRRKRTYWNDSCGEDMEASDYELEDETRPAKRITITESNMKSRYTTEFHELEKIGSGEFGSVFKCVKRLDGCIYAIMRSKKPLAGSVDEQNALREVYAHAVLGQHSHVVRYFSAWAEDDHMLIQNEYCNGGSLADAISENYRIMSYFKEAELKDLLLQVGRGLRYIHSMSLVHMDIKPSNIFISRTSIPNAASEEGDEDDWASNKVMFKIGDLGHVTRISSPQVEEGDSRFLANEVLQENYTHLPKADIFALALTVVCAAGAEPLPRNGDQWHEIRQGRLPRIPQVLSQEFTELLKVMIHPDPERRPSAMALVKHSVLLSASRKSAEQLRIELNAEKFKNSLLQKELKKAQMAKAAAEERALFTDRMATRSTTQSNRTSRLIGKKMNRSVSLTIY
hcDAF12 agonist: H. contortus DAF-12 nuclear receptor activators, primary screen, cell-based, luminescence, HEK293, lit1-tk-luc reporter. HEK293 hcDAF-12 lit1-tk-luc reporter; 0% DMSO, 100% Δ7-dafachronic acid. activation, % at 6.8 µM. hit rate 1.4% among 370,000;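 active means activation above the mean of all tested compounds plus 3 SD, cut at about 5.5% in these data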;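 further: 100% = response to 3 µM Δ7-dafachronic acid high control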
hgDAF12 ag: H. glycines DAF-12 receptor agonists, confirmation, cell-based, luminescence, HEK293, GAL4-LBD fusion. hit rate 80% among 3,300. AID 743050, 2013. shares compounds with hgDAF-12 ag. HEK293 GAL4-hgDAF12 luciferase reporter, agonist mode; percent of butyrate response. activation, % at 6.8 µM;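 active means mean activation over triplicate wells above the hit cutoff derived from the earlier primary screen, cut at about 11% in these data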;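 further: 0% = DMSO low control and 100% = 2 mM sodium butyrate high control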
LXR ag 2: LXR agonists, Gal4 luciferase reporter, confirmation, counter-screen for hgDAF-12 agonist project, cell-based, luminescence, HEK293, H. glycines campaign; shares compounds with hgDAF-12 ag; 24 h; activation, % at 6.8 µM; 3,300 tested, under 10 active;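 active means mean activation of the triplicate above a set limit carried over from the primary screen, none filed active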
* = called active by the depositor; · = not tested or not shown. The list is not random: actives were taken first. Their share in the collection is about 4.6%.

SMILES	hgDAF-12 ag	ssDAF-12 act	DAX1 inh-1	DAX1 inh-2	Wee1 degr inh	hcDAF12 agonist	hgDAF12 ag	LXR ag 2
CC(C)(C)C(=O)N/C(N)=N/c1nc2ccccc2o1	13*	1.5*	4.8*	2	0	5	15*	1
COc1ccc(C(=O)NC2CCCCCC2)cc1S(=O)(=O)N1CCCc2ccccc21	0	-1	-1	0	0	0	·	·
FC(F)(F)c1cnc(-c2cnc(-c3ccccn3)nc2)c(Cl)c1	17*	0	-1	4.4*	2	1	14*	1
Cc1nc2ccc(C(=O)Nc3cccc(OCC(=O)N(C)C)c3)cn2c1N(C)CC1CCCCC1	0	-2	·	-2	·	-3	·	·
COc1cccc(C=O)c1OCCCOc1cccc2cccnc12	6	0	2	1	·	3	·	·
Nc1ccccc1C#Cc1ccc2[nH]ccc2c1	14*	0	7.2*	1	·	3	12*	0
O=C(OCc1ccccc1)N1CCC2CC1c1c2cccc1N1CCOCC1 (centres undefined)	-3	-1	·	-1	·	-2	·	·
Cc1ccc2nc(-c3ccc(Cl)cc3)c(Cc3cccc(Cl)c3)n2c1	13*	-1	·	3.9*	·	2	3	0
CN(C)C(=O)CCc1ccc2c3c([nH]c2c1)[C@]1(CCc2ccccc2)[C@@H](C(=O)N2CCCCC2)C[C@H](CC(=O)NC(C)(C)C)C(=O)N1CC3	-4	-1	-2	2	·	-2	·	·
CC(C)(C)OC(=O)N/N=C/c1ccc(Br)cc1	21*	-1	4	4.2*	-4	3	16*	1
COc1ccccc1/C=C/C(=O)OCC(=O)N1CCCCC1	4	-1	1	0	·	1	·	·
COc1ccc(CC(=O)NC(C)c2nnc(SCC(=O)Nc3ccccc3)n2C)cc1 (centres undefined)	-3	-2	1	1	-3	-1	·	·
C[C@H](O)[C@@H]1C(=O)N2CCc3ccc(-c4ccccc4)cc3[C@@H]2C[C@@H]1N(C)C(=S)Nc1ccc(F)cc1	-3	-1	0	0	·	-2	·	·
O=C(NCc1ccccc1)c1noc2c1CCCCC2	15*	0	2	3	7	2	13*	0
CCOC(=O)CSc1nc(CC)nc2ccccc12	1	-2	0	0	7	0	·	·
O=C(N=C1N=C2C=CC=CN2Cc2ccccc21)c1ccc(S(=O)(=O)N2CCOCC2)cc1	16*	0	4	4.1*	-2	3	12*	0
COc1cc(CN2C[C@@H](CO)O[C@@H](n3cnc4c(N(C)C(C)C)ncnc43)C2)cc(OC)c1OC	1	-1	·	1	·	1	·	·
CCCCCC[C@@H](CN(CCCC)S(C)(=O)=O)c1ccccc1	2	-1	·	-2	·	-2	·	·
O=C(Nc1ccc(Br)cc1)c1ccc2ncsc2c1	19*	1.0*	-2	2	·	5	15*	1
Cc1ccc(C(=O)CSc2ccccn2)cc1	15*	0	3	3	3	5	14*	1
O=C(Cn1nnc2ccccc2c1=O)N[C@@H](Cc1ccccc1)C(=O)O	-1	0	0	0	4	-2	·	·
COc1cccc(N2CCN(CC(=O)Nc3nc4c(s3)CC(C)CC4)CC2)c1 (centres undefined)	0	-1	-1	-1	-1	-1	·	·
Clc1ccc(-n2cc(COCc3ccccc3)nn2)cc1	21*	0	0	3.8*	-2	5	11*	1
CS/C(N)=N/N=C/c1c(O)ccc2ccccc12	19*	1.0*	0	2	-1	5	13*	0
